Measured values published in PubChem BioAssay (NCI).
The panel holds about 83,000 compounds, 20% with a hit somewhere; the sample as a whole holds those more often.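 Activity criterion: percent growth below 10, measured after cells in 96-well plates were exposed to a single compound concentration for 48 hours.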 A number with no mark means an inactive call. Activity calls are given as the source filed them.

The molecules below were run on MDA-MB-468 breast (assay: NCI-60 one-dose screen, 48 h (100 = growth as untreated, 0 = no growth, -100 = all killed)). Settings: 10 µM unless noted.

Point of comparison: COc1ccc(/C=C/c2c(C(=O)/C=C/c3ccc(F)cc3)c(C)nc3ccccc23)cc1, growth 51.5%. Against it:
- CN1CCC(OC2c3ccccc3CCc3ccccc32)CC1 — higher, 89.6%
- C=CCOc1c(Br)cc(Br)cc1Br — higher, 96.8%
- O=C1Nc2ccc(Cl)cc2/C1=N/c1nc(-c2ccc(F)cc2)cs1 — lower, 27.6%
- CC(=O)N1N=C(c2ccc(C(F)(F)F)c(F)c2)CC1c1[nH]c(C)c(C(=O)NCC(F)(F)F)c1C (stereo not given) — higher, 78.5%
- O=CN1N=C(c2ccc3c(c2)OCO3)CC1c1cccc(Nc2ccnc3cc(C(F)(F)F)ccc23)c1 (stereo not given) — lower, 47.1%
- Nc1ccc(C(=O)CSc2nc3ccccc3[nH]2)cc1 — higher, 93.2%
- Nc1nc(Cn2c(-c3nonc3N)nc3ccccc32)nc(N2CCCCC2)n1 — higher, 72.8%
- N#C/C(=C\c1c(-c2ccccc2)[nH]c2ccccc12)S(=O)(=O)c1ccccc1 — lower, 20.5%
- O=S1(=O)OC(c2cc(Cl)c(O)c(Br)c2)(c2cc(Cl)c(O)c(Br)c2)c2ccccc21 — higher, 118%
- N=C(N)N=Nc1ccc(NN=C(N)N)cc1 — higher, 103%
- CC(=O)N(C)c1ccc([N+](=O)[O-])cc1 — higher, 101%

COc1ccccc1Cn1cc2c(c1)-c1oncc1CC2 was tested, and the growth was 6.66% (active).
CN1CC[C@H](c2c(O)cc(O)c3c(=O)cc(-c4ccccc4Cl)oc23)[C@H](O)C1 was tested, and the growth was -42.7% (active).
CCNc1nc(N2CC(=O)Nc3cc(OC)ccc32)c2ccccc2n1 was tested, and the growth was 1.34% (active).
